Sampled rows, rich in hits. Any-hit rate of the full collection: about 12%.
G9a inh: blocks human histone lysine methyltransferase G9a; 350,000 compounds, 8.8% hits; Potency, µM (series often up to 102 µM), without a hit: top-dose activity, negative = inhibition, usual class: inhibitors; Q96KQ7; G9a H3K9 monomethylation, AlphaScreen, 2 h; also: % is scaled to controls: 0 for no effect and ±100 for the full control effect; nearly all actives have a fitted effect of over 75% in size
Target sequence (Q96KQ7 913-1193 limits assumed): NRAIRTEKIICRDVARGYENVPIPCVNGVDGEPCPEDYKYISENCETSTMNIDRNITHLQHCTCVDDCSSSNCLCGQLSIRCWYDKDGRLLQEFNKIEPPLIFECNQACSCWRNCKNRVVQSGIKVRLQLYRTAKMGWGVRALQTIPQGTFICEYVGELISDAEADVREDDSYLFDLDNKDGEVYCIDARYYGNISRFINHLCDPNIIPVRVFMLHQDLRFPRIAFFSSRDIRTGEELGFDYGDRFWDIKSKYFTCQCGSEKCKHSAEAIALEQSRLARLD
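Chemiluminescent proximity detection of H3K9 monomethylation, read after 10 min bead incubation in the dark. Reaction: 20 nM G9a, 500 nM biotin-H3K9 peptide, 20 uM SAM cofactor, 2 h, room temperature, following 15 min enzyme-compound preincubation.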
L3MBTL1 inh: blocks human L3MBTL1 | Q9Y468 | AlphaScreen L3MBTL1–H3K9me1 peptide binding | Potency, µM (series often up to 57.1 µM), for the others: at the highest dose activity, negative = inhibition, most hits filed as inhibitors | 230,000 compounds, 0.66% hits | AID 485360; also: % is scaled to controls: 0 for no effect and ±100 for the full control effect; nearly all actives have a fitted effect of over 60% in size
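L3MBTL1 50 nM + b-AHA-H3(1-15)K9me1 75 nM, 30 min RT; compound added, 30 min RT; streptavidin donor/Ni-chelate acceptor beads 10 ug/mL each final, 30 min RT dark; AlphaScreen read.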
JMJD2A Tudor: blocks the human JMJD2A Tudor domain; 390,000 compounds, 4.4% hits; Potency, µM (doses to about 114 µM), for the others: top-dose activity change, negative = inhibition, hits mostly inhibitors; O75164; AlphaScreen JMJD2A-Tudor / H3K4me3 peptide binding; also: % is scaled to controls: 0 for no effect and ±100 for the full control effect; nearly all actives have a fitted effect of over 50% in size
BAZ2B block: blocks human BAZ2B; AlphaScreen BAZ2B-H3K14Ac peptide displacement; Q9UIF8; 360,000 compounds, 4.4% hits; Potency, µM (series often up to 114 µM), for inactives: at the highest dose activity change, negative = inhibition, most hits filed as inhibitors; also: % is scaled to controls: 0 for no effect and ±100 for the full control effect; nearly all actives have a fitted effect of over 60% in size
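AlphaScreen luminescence quantifies BAZ2B engagement of H3K14Ac peptide; the protein and biotinylated peptide are both at 50 nM final, buffer PBS pH 7.4 with 0.01% Tween-20, all steps at room temperature.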
Sfp PPTase inh: blocks B. subtilis Sfp PPTase activity; Q9F4F7; Biochemical Sfp PPTase activity, qHTS; Potency, µM, inactives show largest response in the series, negative = inhibition, hits mostly inhibitors; 310,000 compounds, 3.5% hits;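 also: the enzyme is Sfp with the accession as filed and its product quenches rhodamine fluorescence; 0% = enzyme reaction without inhibitor and -100% = no enzyme wells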
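Fluorescence-quenching assay: 15 nM Sfp-PPTase preincubated 15 min at room temperature with compound, then 5 uM rhodamine-CoA and 12.5 uM BHQ-2-labelled YbbR peptide added. Fluorescence (ex 525/em 598 nm) read at start and after 30 min; difference gives rate.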
HP1b chromo inh: blocks HP1-beta chromodomain binding to methylated histone tails | P83916 | AlphaScreen HP1-beta / biotin-H3K9me3 peptide binding | Potency, µM (series often up to 114 µM), without a hit: at the top dose activity change, negative = inhibition, hits mostly inhibitors | 390,000 compounds, 0.56% hits | AID 540317; also: nearly all actives have a fitted effect of over 70% in size
Target sequence (P83916 whole entry, looked up): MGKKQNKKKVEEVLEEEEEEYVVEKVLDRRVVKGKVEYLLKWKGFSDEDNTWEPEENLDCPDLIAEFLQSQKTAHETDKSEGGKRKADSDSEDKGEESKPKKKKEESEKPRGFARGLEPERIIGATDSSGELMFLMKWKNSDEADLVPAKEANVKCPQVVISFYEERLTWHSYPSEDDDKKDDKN
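AlphaScreen: HP1-beta (50 nM) preformed 30 min with biotin-H3(1-18)K9me3 peptide (50 nM) in PBS pH 7.4, 0.01% Tween-20. Compound added for 30 min at RT, then streptavidin donor/nickel chelate acceptor beads (10 ug/mL) for 30 min.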
Active calls of the source: *; [ ] = dose if it differs, or a comment. Calls follow the shape of the dose curve; as a rule, active = well fitted curve in the direction sought with a large enough effect; inconclusive = small, poorly fitted or top-dose-only effect, or another doubt; inactive = no such curve, though single readings can be large; an effect the other way counts as inactive or inconclusive. Potency is read from the fitted curve at half-maximal effect.

How did CCc1ccc(NC(=O)CCn2cccc2)cc1 do in these assays?
G9a inh: 50µM*; JMJD2A Tudor: -30%[57.1 µM]; BAZ2B block: inconclusive; Sfp PPTase inh: -4%; HP1b chromo inh: -17%

What do the screens show for `Cc1ccc(C(=O)N[C@@H](C)CN2C3=NC[C@H](C(C)C)N3C[C@H]2Cc2ccc(O)cc2)cc1Br`?
G9a inh: inconclusive; L3MBTL1 inh: -12%; JMJD2A Tudor: 79µM*; BAZ2B block: -35%; Sfp PPTase inh: 40µM*; HP1b chromo inh: -8%

How did O=C(NN1CCCCC1)c1ccc(COc2ccc(Cl)cc2)cc1 do in these assays?
G9a inh: -4%; L3MBTL1 inh: 2%; JMJD2A Tudor: -13%; BAZ2B block: -13%; Sfp PPTase inh: 15%; HP1b chromo inh: 34%

What do the screens show for `Cc1ccc(C(=O)NC(=S)NNC(=O)CCN2CCOCC2)cc1`?
G9a inh: 8.9µM*; L3MBTL1 inh: -10%; JMJD2A Tudor: -19%; BAZ2B block: 56µM*; Sfp PPTase inh: -30%; HP1b chromo inh: 52%

How did COc1ccc(NS(=O)(=O)c2ccc3[nH]c4c(c3c2)CCCC4)c(OC)c1 do in these assays?
G9a inh: 10µM*; JMJD2A Tudor: inconclusive; BAZ2B block: inconclusive; HP1b chromo inh: -32%

What do the screens show for `Cc1ccc(C(OCC(O)CNC(C)c2ccccc2)c2ccccc2)cc1` (stereo not drawn)?
G9a inh: 8.9µM*; L3MBTL1 inh: 14%; JMJD2A Tudor: 1.3µM*; BAZ2B block: 40µM*; Sfp PPTase inh: -23%; HP1b chromo inh: inconclusive

What do the screens show for `O=C(CN1CCCCC1)NC(=O)NC1CCCCC1`?
G9a inh: 15%[12.7 µM]; L3MBTL1 inh: 3%; JMJD2A Tudor: -4%; BAZ2B block: inconclusive; HP1b chromo inh: 27%

Results for O=C(COC(=O)c1n[nH]c2ccccc12)NC1CCCCC1 ?
L3MBTL1 inh: -2%; JMJD2A Tudor: -16%; HP1b chromo inh: 10%

Results for COc1cc(/C=C2\C(C)=C(C#N)c3nc(N)c(C#N)c(C)c32)ccc1OCC(=O)O ?
G9a inh: 25µM*; L3MBTL1 inh: inconclusive; JMJD2A Tudor: -31%; BAZ2B block: 56µM*; Sfp PPTase inh: inconclusive; HP1b chromo inh: 6%

How did CCN(Cc1ccccc1)C(=O)c1cccc(S(=O)(=O)N2CCN(Cc3ccccc3)CC2)c1 do in these assays?
G9a inh: inconclusive; L3MBTL1 inh: -10%; JMJD2A Tudor: -25%; BAZ2B block: -6%; HP1b chromo inh: -1%

Results for COC(=O)c1ccccc1NC(=O)c1ccc2c(Cl)c3c(nc2c1)CCCC3 ?
G9a inh: 8%[59 µM]; JMJD2A Tudor: -34%; BAZ2B block: -4%; HP1b chromo inh: 26%

What do the screens show for `COc1ccc(C(=O)C2CCCN(Cc3cn[nH]c3-c3ccccc3)C2)cc1OC` (stereo not drawn)?
G9a inh: -6%[0.501 µM]; L3MBTL1 inh: 5%; JMJD2A Tudor: -18%; BAZ2B block: -1%; Sfp PPTase inh: -7%; HP1b chromo inh: 27%

Results for Cc1cccc(C)c1OCC(O)CNC(C)C (stereo not drawn) ?
G9a inh: inconclusive; JMJD2A Tudor: -2%; BAZ2B block: inconclusive; Sfp PPTase inh: 6%; HP1b chromo inh: 25%

What do the screens show for `CCN(CC)CCn1c(NCc2cccc(OC)c2)nc2ccccc21`?
G9a inh: 50µM*; JMJD2A Tudor: -24%; BAZ2B block: -22%; Sfp PPTase inh: -7%; HP1b chromo inh: 16%

How did CCn1c(-c2ccc([N+](=O)[O-])cc2)n[nH]c1=S do in these assays?
G9a inh: 4µM*; L3MBTL1 inh: -1%; JMJD2A Tudor: 3.5µM*; BAZ2B block: -30%; Sfp PPTase inh: 4%; HP1b chromo inh: 22%

What do the screens show for `CN1CCN(CC(=O)c2cc(C(C)(C)C)c(O)c(C(C)(C)C)c2)CC1`?
G9a inh: 32µM*; L3MBTL1 inh: 7%; JMJD2A Tudor: inconclusive; BAZ2B block: -31%; Sfp PPTase inh: 5%; HP1b chromo inh: 42%

What do the screens show for `CC(C)(C)C(=O)Nc1ccc2c(c1)OCCOCCOc1cc(NC(=O)C(C)(C)C)ccc1OCCOCCO2`?
G9a inh: 3%; L3MBTL1 inh: 4%; JMJD2A Tudor: -8%; BAZ2B block: -12%; Sfp PPTase inh: 30%; HP1b chromo inh: 39%

Results for CC(=O)NS(=O)(=O)c1ccc(NS(=O)(=O)c2ccc3ccccc3c2)cc1 ?
G9a inh: inconclusive; JMJD2A Tudor: 5%; BAZ2B block: 4%; Sfp PPTase inh: 10%; HP1b chromo inh: 72%

What do the screens show for `COc1ccc(C(C#N)=Cc2ccc(NC(C)=O)cc2)cc1`?
JMJD2A Tudor: 3%; HP1b chromo inh: 10%[57 µM]

What do the screens show for `CCn1c(Cc2ccccc2)nnc1SCC(=O)Nc1ccc(N)cc1`?
G9a inh: 50µM*; JMJD2A Tudor: -24%; BAZ2B block: -25%; Sfp PPTase inh: 17%; HP1b chromo inh: 24%

How did COc1ccc(N2CCN(C(=O)CSc3nc(-c4ccc(C(C)C)cc4)no3)CC2)cc1 do in these assays?
G9a inh: -9%[59 µM]; JMJD2A Tudor: -28%; BAZ2B block: -14%; HP1b chromo inh: -10%

Results for O=C(N/N=C/c1ccc(OC(=O)c2cccs2)cc1)c1ccc(F)cc1 ?
G9a inh: -17%[59 µM]; L3MBTL1 inh: 5%; JMJD2A Tudor: -12%; BAZ2B block: -39%; Sfp PPTase inh: -7%; HP1b chromo inh: 14%

How did CCn1c(C)nc2cc(C(=O)NNS(=O)(=O)c3c(F)cc(F)c(Cl)c3F)ccc21 do in these assays?
G9a inh: 40µM*; L3MBTL1 inh: 6%; JMJD2A Tudor: 25µM*; BAZ2B block: -20%; Sfp PPTase inh: 17%; HP1b chromo inh: 17%

What do the screens show for `CCOc1ccc2oc(=O)cc(CN3CCN(C(=O)c4ccc(OC)c(OC)c4)CC3)c2c1`?
G9a inh: inconclusive; JMJD2A Tudor: -6%; BAZ2B block: -15%; HP1b chromo inh: 37%

Results for COc1cccc([C@@H]2Oc3ccc(OC)cc3/C(=N/OC[C@@H](C)[C@H](OCc3ccccc3)C(C)C)[C@@H]2O)c1 ?
Sfp PPTase inh: 20%

What do the screens show for `COc1cc(OC)cc(-c2sc3ccc(OC)cc3c2-c2ccc(OCCN3CCCCC3)cc2)c1`?
L3MBTL1 inh: -2%; JMJD2A Tudor: 20µM*; HP1b chromo inh: -32%

How did O=C1CCCN1CCCNc1ncnc2c1[nH]c1ccc(Cl)cc12 do in these assays?
G9a inh: -44%[59 µM]; L3MBTL1 inh: -5%; JMJD2A Tudor: -1%; BAZ2B block: 13%; Sfp PPTase inh: 3%; HP1b chromo inh: 25%

Results for CN(C)/C=C1/NC(=S)NC1=O ?
G9a inh: 35µM*; L3MBTL1 inh: 10%; JMJD2A Tudor: 8.9µM*; BAZ2B block: -8%; Sfp PPTase inh: 79µM*; HP1b chromo inh: 89µM*

Screening results deposited in PubChem by National Center for Advancing Translational Sciences (NCATS).
